Screening results from PubChem BioAssay.
N-glyco inh = blocks N-linked glycosylation in D54 reporter cells; 0.23% of 360,000 active; reporter increase, % at 12.5 µM; D54 ERlucT glycosylation luciferase reporter, 24 h; percent of 100 nM tunicamycin response;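 active = mean luciferase reporter signal, scaled so untreated is 0 and the glycosylation-blocking control 100, at or above a set limit in every replicate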;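 note: luciferase carries N-glycosylation sites so blocking glycosylation raises the light; 0% = median of neutral control wells and 100% = median of 100 nM tunicamycin wells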
CaV13 FRET inh = Primary screen for inhibitors of IQ motif and Ca2+-dependent inactivation inhibitor domain binding in CACNA1D, Förster resonance energy transfer in living cells, …. HEK cells, CFP/YFP FRET ICDI-IQ, plate reader, 10 min; percent FRET-ratio fall versus neutral wells. inhibition, % at 12.3 µM. 0.098% of 340,000 active. AID 743397;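 active = mean replicate inhibition of at least 30% and at least 1% of replicates passing that level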;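 note: 0% = median of the neutral control wells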
Vif imaging = HIV Vif inhibition; HEK293T cells, Vif self-association by quenched fluorescence, imaging, 24 h; inhibition, % at 7.49 µM; 0.35% of 340,000 active; AID 602346; in the data active = inhibition above about 50%, passing the limit was not always enough
ATG4B inhibitor = blocks human ATG4B protease cleavage of LC3 substrate; ATG4B cleavage of LC3-PLA2, NBD-HPC fluorescence, 1 h; inhibition, % at 8.33 µM; 0.51% of 340,000 active; in the data active = inhibition above about 40%
DSG3 Ab inh = human desmoglein-3 autoantibody binding inhibition; P32926; DSG3-coupled beads, scFv-anti-DSG3-GFP binding, flow cytometry; hits give low values; binding (percent of control), % at 10 µM; 0.48% of 310,000 active; AID 588358;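 active = binding more than 3 SD below its plate's average and above zero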;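 note: hits lower antibody fragment binding to DSG3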
NSD2 HMT inh = NSD2 (human) methyltransferase inhibition; O96028; NSD2 peptide methylation, AlphaScreen, 120 min; inhibition, % at 12.5 µM; 0.54% of 310,000 active; AID 743445; in the data active = inhibition above about 50%
* = called active by the depositor; ? = inconclusive; . = no result given. This is a sample that favours compounds with a hit; in the whole collection about 1.9% have one here.

SMILES | N-glyco inh | CaV13 FRET inh | Vif imaging | ATG4B inhibitor | DSG3 Ab inh | NSD2 HMT inh
O=C(CN(C(=O)Cn1nnc(-c2ccc(F)cc2)n1)C1CCCC1)NC1CCCC1 | -2 | -4 | 67* | -15 | 100 | 1
C/C=C\C=C/C(=O)Nc1cccc(C2=NOC3(C2)C[C@@H](C(N)=O)N(C(=O)/C=C/CC)C3)c1 (stereo partly drawn) | -3 | . | . | -4 | 100 | .
CC1CN(S(=O)(=O)c2cccc(C(=O)N3CCC(C(N)=O)CC3)c2)CC(C)O1 (stereo not drawn) | 1 | -7 | 53* | -2 | 93 | -2
O=c1c2ccc(F)cc2sn1-c1ccccc1 | 0 | -6 | -9 | . | 50* | .
O=C(c1cc(-c2ccccc2O)on1)N1CCCCCC1 | -4 | -7 | 74* | 1 | 97 | -2
COc1ccccc1C(=O)N/N=C(\C)c1ccc(NC(=O)C2CC2)cc1 | 1 | -3 | 2 | -12 | 2.4* | -2
CCN1/C(=C/C=C/c2oc3ccc(-c4ccccc4)cc3[n+]2CC)Oc2ccc(-c3ccccc3)cc21 | -9 | -148 | 147* | 37 | . | .
COc1c(Cl)cc(Cl)cc1/C=N/NC(=O)c1nnn(-c2nonc2N)c1CN1CCC(C)CC1 | -5 | -6 | 10 | -5 | 94 | -1
COc1ccc([C@H]2CC(=O)C=C(c3cc4ccccc4s3)C2)cc1 | 3 | -2 | 51* | -2 | 101 | .
CCCSc1nc2c(c(=O)[nH]c(=O)n2C)n1Cc1ccccc1 | -2 | -1 | -5 | 3 | 93 | 1
CCOc1ccc(C(=O)N2CCN(c3ccccn3)CC2)cc1 | -1 | -14 | 8 | 1 | 118 | -13
N#CCCn1cc(/C=C2\NC(=S)N(c3ccccc3)C2=O)c(-c2ccc(F)cc2)n1 | 3 | -5 | -1 | 17 | 1.1* | 35
COc1cc(/C=N/n2cnnc2)ccc1OC(=O)c1ccco1 | -1 | -2 | -5 | 7 | 106 | -7
COC(=O)c1cccc(-n2sc3ccccc3c2=O)c1 | -3 | 5 | -2 | -9 | 38* | .
COC(=O)[C@]1(Cc2ccccc2)N[C@H](CN(C)C(=O)Nc2ccc(F)cc2)[C@@H]2C(=O)N(C)C(=O)[C@@H]21 | 3 | -8 | -5 | -1 | 96 | .
COc1ccc(-c2nc3ccccn3c2NCc2ccc3c(c2)OCO3)cc1 | -2 | . | -5 | -1 | . | -8
CCOC(=O)N1CCN(C(=O)c2ccccc2N(C)S(C)(=O)=O)CC1 | 2 | -8 | -1 | 17 | 131 | 1
O=C(NCCc1ccccc1)c1cccc(NC(=O)C2CCCC2)c1 | -2 | -4 | . | . | 101 | .
CCCCC(=O)NNC(=O)N1c2ccccc2Sc2ccccc21 | -1 | -5 | 3 | 1 | 100 | -1
C[C@H](NC(=O)c1nc[nH]c1C(=O)NC(c1ccccc1)c1ccccc1)C(=O)OCc1ccccc1 | 4 | -8 | 0 | -1 | 97 | .
CCOC(=O)C1CCN(c2c(N3CCN(c4ccccc4OC)CC3)c(=O)c2=O)CC1 | 0 | -6 | . | -9 | 97 | .
O=C(Nc1ccc(NC(=O)N2CCN(c3ccccc3O)CC2)cc1)N1CCN(c2ccccc2O)CC1 | -2 | -2 | 2 | -30 | 54* | -1
O=C(NNC(=O)c1ccc[nH]1)Nc1cc(Cl)cc(Cl)c1 | 1 | -5 | 55* | -6 | 98 | 2
COc1cccc(CNC(=O)c2cccs2)c1 | -1 | -3 | -7 | 3 | 96 | 3
O=C(CSc1nc(-c2ccccc2Cl)ns1)NCc1ccc2c(c1)OCO2 | 1 | -20 | 10 | 3 | 75* | -1
SMILES | N-glyco inh | CaV13 FRET inh | Vif imaging | ATG4B inhibitor | DSG3 Ab inh | NSD2 HMT inh
O=C(NCC1CCCO1)c1cc(-c2ccccc2)on1 (stereo not drawn) | 34* | . | 3 | -1 | 102 | -1
Cc1ccc(NC(=O)CSc2nnc(-c3cc(-c4ccc(Cl)cc4)n[nH]3)n2N)cc1 | . | . | . | . | . | -1
O=c1[nH]c(CSc2ncnc3sc(-c4ccccc4)cc23)nc2ccccc12 | 33* | -6 | -1 | -2 | 98 | -5
N#Cc1c2n(c3c(=S)nc[nH]c13)CCCCC2 | 4 | -13 | -2 | -9 | 96 | .
COc1ccccc1-c1cc(NC=O)c2ncc(-c3cccc(C(=O)N(C)C)c3)n2c1 | 41* | 10 | ? | . | . | 2
OCCO | 0 | . | 55* | -9 | 103 | .
NC(=O)Cc1ccc(C(=O)c2ccccc2F)s1 | 0 | -6 | 2 | 9 | 106 | 2
CN1C(C(=O)NCc2cccc(Br)c2)CC2Cn3c(nc4cc5ccccc5cc43)C21 (stereo not drawn) | 3 | -5 | . | -5 | 91* | .
N#Cc1ccc(-c2ccc(F)cc2)nc1Oc1ccccc1 | -5 | -4 | -15 | -3 | 83 | -1
CC1=C(C(=O)NCCN2CCOCC2)C2(CCC(C)CC2)OC1=O (stereo not drawn) | 3 | 5 | 7 | -6 | 99 | .
CC(=O)c1ccc2c(c1)C1C=CCC1C(c1ccncc1)N2 (stereo not drawn) | 2 | . | 11 | -6 | 95 | 5
c1ccc(-c2cn3nc4c(nc3n2)CCCC4)cc1 | -19 | 34* | . | -2 | 106 | -1
O=C(/C=C/c1cccnc1)c1ccc([N+](=O)[O-])cc1 | 35* | -8 | 21 | -6 | . | 2
CCN(CC)c1ccc2nc3ccc(N)cc3[n+](-c3ccccc3)c2c1 | 1 | -11 | -14 | 14 | 101 | 72*
Cc1nc(-c2ccc(NC(=O)Cc3ccccc3)cc2)cs1 | 2 | -4 | -4 | -1 | 104 | 15
c1ccc(-c2n[nH]c(-c3ccccc3)c2-c2nc3ccccc3[nH]2)cc1 | 31* | -5 | 0 | -1 | . | -2
CCCOC(=O)C1=C(C)NC(=O)NC1c1cccc2ccccc12 (stereo not drawn) | -2 | -6 | 0 | -7 | 2.5* | 0
Cc1ccc(/C=C(\CCC(=O)O)c2nc3ccccc3s2)cc1[N+](=O)[O-] | 0 | -5 | 5 | 20 | 123 | 0
Cc1c(Br)c(O)c(Br)c(O)c1/C=N/n1c(-c2ccccc2)n[nH]c1=S | -2 | . | -3 | 69* | 103 | .
CCCn1c(N)c(C(=O)CN(C)CC(=O)Nc2ccc(C)cc2)c(=O)[nH]c1=O | -1 | -2 | -2 | -5 | 102 | 1
Oc1ccc(/C=N/Nc2nccnc2Cl)c(O)c1 | -15 | -6 | 81* | -10 | 94 | .
CC1(c2ccc(Cl)cc2)NC(=O)N(CC(=O)Nc2ccc3c(c2)OCO3)C1=O (stereo not drawn) | 8 | -5 | 6 | . | 110 | 6
COc1ccc(N=NC2C(=O)N(c3ccccc3)N=C2C)cc1 (stereo not drawn) | 0 | -4 | 6 | -1 | 98 | 14
COc1cc(CN2CCc3ccccc3C2)ccc1O | 93* | 4 | -1 | -3 | 101 | 0
O=C(Nc1ccc(NC(=S)NC(=O)c2ccco2)cc1)c1ccccc1 | -3 | -2 | 13 | -8 | 102 | 7
CC(C)CCOP(=O)(c1ccc(N(C)C)cc1)C(O)c1ccc(N(C)C)cc1 (stereo not drawn) | 0 | -3 | 4 | -1 | 99 | 14
